30 molecules from ChEMBL document CHEMBL1157539, “Thousands of chemical starting points for antimalarial lead identification” (Nature, 2010) can be followed below.

Common to all, as to assay type: functional
In test [1] the test system is Plasmodium falciparum. The test can be described thus: GSK_TCMDC: Inhibition of Plasmodium falciparum 3D7 in whole red blood cells, using parasite LDH activity as an index of growth. Test compounds present at 2uM.
The test system of test [2] is Plasmodium falciparum. The test can be described thus: GSK_TCMDC: Inhibition of Plasmodium falciparum Dd2 in whole red blood cells, using parasite LDH activity as an index of growth. Test compounds present at 2uM.
The subject of a further test is HepG2. Briefly: GSK_TCMDC: Percent inhibition of human HepG2 cell line. Test compounds present at 10uM.

Each structure is given as a SMILES string.

On to `C=CCn1c(Sc2ccc(C#N)c([N+](=O)[O-])c2)nnc1-c1cc(OC)cc(OC)c1`, for which the Inhibition (usually the relative decrease from the control value, in per cent) is listed as 96% with Plasmodium falciparum [1], 84% in the test on Plasmodium falciparum [2] and 12% in the test on HepG2.
The corresponding values for `Cc1cccc2nc(-c3cccc(-c4ccc(CNCCCN5CCCC5=O)cc4)c3)[nH]c12.O=C(O)C(F)(F)F` are 100%, 38% and 5%.
For `COc1cc(Cc2cnc(N)nc2N)cc(CC(C)O)c1O` (stereo not given) the same measures were 93%, 2% and 0%.
Take `CNC(=O)C1Cc2c([nH]c3ccc(Cl)cc23)C2(CCN(CCc3ccccc3)CC2)N1` (stereo not given): the Inhibition in the test on Plasmodium falciparum [1] was 98%; in the test on Plasmodium falciparum [2], 16%; in the test with HepG2, 2%.
The corresponding values for `CNC(=N)c1ccc(NC(=O)Nc2ccc(C(=N)NC)cc2)cc1.Cl` are 84%, 71% and 0%.
The corresponding values for `Cc1cc(NC2CCN(CC3CCCCC3)C2)nc(Nc2ccc(Cl)cc2)n1` (stereo not given) are 98%, 83% and 26%.
Take `CCNc1cc(C(=O)N[C@@H](Cc2ccc(F)c(F)c2)[C@H](O)CNC2CCCCC2)cc(N2CCCCS2(=O)=O)c1.Cl`: the Inhibition in the test on Plasmodium falciparum [1] is 100%; in the test on Plasmodium falciparum [2], 84%; in the test on HepG2 it was 1%.
The corresponding values for `Cc1cc(OCCN2CCCCC2)ccc1NC(=O)c1cccc2c(=O)n(Cc3ccc(Cl)cc3)cnc12` are 88%, 56% and 100%.
On to `CN(C)S(=O)(=O)c1ccc(N2CCN(CCC3(c4cccc(F)c4)CCN(C(=O)C(C)(C)C)CC3)CC2)c2nonc12`, for which the Inhibition in the test with Plasmodium falciparum [1] is recorded as 91%; in the test with Plasmodium falciparum [2], 85%; in the test with HepG2, 8%.
Turning to `O=c1cc(NCCCNCc2cccc(I)c2)[nH]c2ccccc12`, the Inhibition turned out to be 90% with Plasmodium falciparum [1], 9% in the test on Plasmodium falciparum [2] and 10% in the test with HepG2.
The corresponding values for `COc1ccc(F)cc1-c1ccccc1CNC(=O)CN(C)S(=O)(=O)c1cc(C)cc(Cl)c1C` are 92%, 73% and 0%.
In the case of `COc1cccc(C(=O)NC(c2ccc(Cl)cc2Cl)c2cc(Cl)c3cccnc3c2O)c1` (stereo not given), the Inhibition in the test with Plasmodium falciparum [1] came out at 100%; in the test with Plasmodium falciparum [2] it was 76%; in the test on HepG2, 37%.
Consider `COc1cc(NC(=O)c2sc(-c3ccc(Cl)cc3)cc2NC(=O)c2cccc(N(C)C)c2)ccc1OCCN1CCCC1`, for which the Inhibition is listed as 99% in the test with Plasmodium falciparum [1], 67% with Plasmodium falciparum [2] and 49% with HepG2.
The corresponding values for `O=C(CSc1cccc[n+]1[O-])c1ccc(Cc2ncc(C(F)(F)F)cc2Cl)s1` are 99%, 0% and 13%.
With `COc1cc2nc(N3CC(C)N(C(=O)Cc4ccc(-c5ccccc5)cc4)C(C)C3)nc(N)c2cc1OC` (stereo not given), the Inhibition in the test with Plasmodium falciparum [1] amounted to 100%; with Plasmodium falciparum [2] it was 12%; with HepG2, 26%.
With `Cc1cc(OCCCN2CCC(NS(=O)(=O)c3ccc(Cl)c(Cl)c3)C2)c2ccccc2n1` (stereo not given), the Inhibition in the test with Plasmodium falciparum [1] is listed as 87%; with Plasmodium falciparum [2], 37%; in the test with HepG2, 28%.
For `CC(CN(C)C)C(=O)Nc1ccc(-c2csc(-c3nc4ccccc4[nH]3)c2)cc1` (stereo not given) the same measures were 84%, 19% and 28%.
For `COc1ccc2ccccc2c1CNCC1CCN(CC2CCCCC2)CC1.O=C(O)C(F)(F)F` the same measures were 98%, 27% and 23%.
Consider `COc1cc2c(c(Cl)c1OC)CCN(Cc1ccccc1)CC2c1ccc(C(N)=O)cc1` (stereo not given), for which the Inhibition in the test with Plasmodium falciparum [1] came to 97%; in the test with Plasmodium falciparum [2], 60%; with HepG2, 7%.
Turning to `Nc1nccc2ccc(-c3ccc(OCc4ccccc4)cc3)cc12.O=C(O)C(F)(F)F`, the Inhibition in the test with Plasmodium falciparum [1] came to 100%; with Plasmodium falciparum [2], 67%; in the test with HepG2 it was 40%.
Turning to `CC(C)(C)c1ccc2[nH]c(-c3ccc(/C=C/C(=O)NCc4cccc(C(F)(F)F)c4)cc3)nc2c1`, the Inhibition is recorded as 93% in the test with Plasmodium falciparum [1], 11% with Plasmodium falciparum [2] and 31% in the test with HepG2.
Regarding `CC(C)(C)[C@@H](Nc1ccc(C#N)c2ccccc12)C(=O)NC1(Cc2ccc(O)cc2)CCCC1`, the Inhibition in the test with Plasmodium falciparum [1] is listed as 90%; with Plasmodium falciparum [2] it was 74%; in the test on HepG2, 14%.
The corresponding values for `COc1ccc(CN2CCCN(Cc3cccc(NC(=O)c4ccc(-c5ccccc5)cc4)c3)CC2)cc1.O=C(O)C(F)(F)F` are 94%, 24% and 37%.
The corresponding values for `CS(=O)(=O)Nc1cccc(-c2cnc3[nH]cc(-c4ccc(CCC(=O)O)cc4)c3c2)c1` are 98%, 78% and 7%.
The corresponding values for `CCOc1ncccc1CN1CCC(N2CCc3cc(NC(=O)c4ccco4)ccc32)C1` (stereo not given) are 90%, 94% and 3%.
`Cc1nc(C)c(-c2ccc(C(F)(F)F)cc2)c(O)c1Br`: the Inhibition with Plasmodium falciparum [1] was 98%; with Plasmodium falciparum [2], 96%; in the test on HepG2, 0%.
The corresponding values for `Cc1ccc(-n2c(=O)c3cccnc3n2CC(=O)Nc2cccc(C)c2C)cc1` are 96%, 20% and 9%.
For `CN(C)CCNCc1ccc(-c2ccc3c(Nc4ccc(Cl)cc4F)ccnc3c2)o1` the same measures were 99%, 100% and 14%.
The corresponding values for `O=C(N/N=C/c1nc2ccccc2[nH]1)c1cccc([N+](=O)[O-])c1` are 99%, 82% and 0%.
Regarding `COc1cccc(C(=O)N2CCN(Cc3cccc(NC(=O)c4cccs4)c3)CC2)c1.O=C(O)C(F)(F)F`, the Inhibition in the test on Plasmodium falciparum [1] turned out to be 95%; in the test on Plasmodium falciparum [2], 95%; with HepG2, 6%.
